Measurements taken from ChEMBL document CHEMBL2218924, “A broad activity screen in support of a chemogenomic map for kinase signalling research and drug discovery” (Biochem J, 2013).

What was measured:
[1] = biological target: T1, Testis-specific serine/threonine-protein kinase 1 (Homo sapiens) (UniProt Q9BXA7); conditions: at 1 µM
T1 sequence (whole entry): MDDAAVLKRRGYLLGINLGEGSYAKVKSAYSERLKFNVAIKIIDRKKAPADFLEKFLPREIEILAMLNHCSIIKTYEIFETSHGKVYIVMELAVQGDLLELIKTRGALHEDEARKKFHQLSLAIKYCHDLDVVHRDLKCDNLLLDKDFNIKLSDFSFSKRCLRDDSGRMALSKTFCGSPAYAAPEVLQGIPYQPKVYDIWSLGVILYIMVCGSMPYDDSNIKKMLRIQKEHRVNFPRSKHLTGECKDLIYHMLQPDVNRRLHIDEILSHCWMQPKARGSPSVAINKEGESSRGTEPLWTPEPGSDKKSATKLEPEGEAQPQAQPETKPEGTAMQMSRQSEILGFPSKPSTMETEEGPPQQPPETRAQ

[2] = biological target: T1, Testis-specific serine/threonine-protein kinase 1 (Homo sapiens); conditions: at 10 µM
[3] = biological target: T2, Testis-specific serine/threonine-protein kinase 2 (Homo sapiens) (UniProt Q96PF2); conditions: at 10 µM
T2 sequence (whole entry): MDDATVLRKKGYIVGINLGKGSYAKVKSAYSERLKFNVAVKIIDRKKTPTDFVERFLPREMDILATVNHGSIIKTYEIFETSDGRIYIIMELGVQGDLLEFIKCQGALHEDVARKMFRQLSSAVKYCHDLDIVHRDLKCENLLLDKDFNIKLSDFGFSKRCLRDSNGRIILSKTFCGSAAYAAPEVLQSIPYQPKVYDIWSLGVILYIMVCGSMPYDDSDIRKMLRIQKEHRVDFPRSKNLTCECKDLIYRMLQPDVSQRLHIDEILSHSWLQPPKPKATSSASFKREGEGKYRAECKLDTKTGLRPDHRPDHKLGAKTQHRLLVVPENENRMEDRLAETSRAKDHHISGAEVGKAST

[4] = biological target: T3, Tyrosine-protein kinase Tec (Homo sapiens) (UniProt P42680); conditions: at 1 µM
T3 sequence (whole entry): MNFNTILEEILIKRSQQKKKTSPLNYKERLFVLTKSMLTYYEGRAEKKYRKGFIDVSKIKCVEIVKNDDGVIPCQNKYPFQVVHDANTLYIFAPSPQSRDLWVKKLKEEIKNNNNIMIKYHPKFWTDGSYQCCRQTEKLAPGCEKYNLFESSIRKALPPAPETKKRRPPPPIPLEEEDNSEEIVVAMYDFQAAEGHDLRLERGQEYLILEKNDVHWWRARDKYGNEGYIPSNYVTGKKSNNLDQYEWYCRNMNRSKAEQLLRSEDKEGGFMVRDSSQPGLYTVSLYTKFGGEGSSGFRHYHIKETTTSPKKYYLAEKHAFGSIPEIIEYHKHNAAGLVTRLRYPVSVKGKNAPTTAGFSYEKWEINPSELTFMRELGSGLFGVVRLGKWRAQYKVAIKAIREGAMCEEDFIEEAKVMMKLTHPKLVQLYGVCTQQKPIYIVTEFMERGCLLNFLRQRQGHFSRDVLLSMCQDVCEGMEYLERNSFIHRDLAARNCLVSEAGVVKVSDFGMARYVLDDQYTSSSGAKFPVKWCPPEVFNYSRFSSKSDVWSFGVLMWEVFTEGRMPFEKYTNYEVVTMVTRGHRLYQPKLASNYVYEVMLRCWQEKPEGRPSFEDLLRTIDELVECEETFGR

[5] = biological target: T3, Tyrosine-protein kinase Tec (Homo sapiens); conditions: at 10 µM
[6] = biological target: Angiopoietin-1 receptor (Homo sapiens) (UniProt Q02763); conditions: at 1 µM
Chain of Angiopoietin-1 receptor (Homo sapiens) (Q02763 whole entry): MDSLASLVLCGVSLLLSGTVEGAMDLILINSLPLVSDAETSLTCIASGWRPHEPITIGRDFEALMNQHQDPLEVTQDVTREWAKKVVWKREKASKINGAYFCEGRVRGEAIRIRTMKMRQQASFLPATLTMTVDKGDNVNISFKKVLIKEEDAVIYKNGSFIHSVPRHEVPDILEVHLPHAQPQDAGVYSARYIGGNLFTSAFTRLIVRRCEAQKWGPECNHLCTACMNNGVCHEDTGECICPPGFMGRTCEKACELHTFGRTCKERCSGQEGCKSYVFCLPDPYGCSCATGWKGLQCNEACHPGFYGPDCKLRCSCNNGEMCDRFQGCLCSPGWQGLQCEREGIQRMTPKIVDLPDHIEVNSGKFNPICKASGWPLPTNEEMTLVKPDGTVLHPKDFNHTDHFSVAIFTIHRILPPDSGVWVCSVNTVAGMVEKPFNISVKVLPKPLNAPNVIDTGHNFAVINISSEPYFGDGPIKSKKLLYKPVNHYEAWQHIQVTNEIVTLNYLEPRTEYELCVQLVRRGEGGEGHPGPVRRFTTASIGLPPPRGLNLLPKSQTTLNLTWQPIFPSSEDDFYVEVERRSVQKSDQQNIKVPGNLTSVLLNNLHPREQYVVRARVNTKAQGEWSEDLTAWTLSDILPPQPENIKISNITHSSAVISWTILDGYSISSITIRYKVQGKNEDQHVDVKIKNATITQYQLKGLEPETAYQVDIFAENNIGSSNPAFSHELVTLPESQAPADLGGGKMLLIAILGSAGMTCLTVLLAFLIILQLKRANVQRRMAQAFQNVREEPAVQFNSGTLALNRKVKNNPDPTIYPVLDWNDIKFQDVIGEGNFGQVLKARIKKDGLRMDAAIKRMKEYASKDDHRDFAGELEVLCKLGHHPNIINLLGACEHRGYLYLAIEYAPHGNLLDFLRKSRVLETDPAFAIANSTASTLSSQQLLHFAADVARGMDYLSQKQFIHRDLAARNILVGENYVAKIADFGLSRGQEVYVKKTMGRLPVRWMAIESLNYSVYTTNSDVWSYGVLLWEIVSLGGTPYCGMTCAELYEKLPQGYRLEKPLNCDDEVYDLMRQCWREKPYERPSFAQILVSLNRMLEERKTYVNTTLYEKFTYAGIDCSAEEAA

[7] = biological target: Angiopoietin-1 receptor (Homo sapiens) (UniProt Q02763); conditions: at 10 µM
[8] = biological target: High affinity nerve growth factor receptor (Homo sapiens) (UniProt P04629); conditions: at 1 µM
Chain of High affinity nerve growth factor receptor (Homo sapiens) (P04629 33-796 limits assumed): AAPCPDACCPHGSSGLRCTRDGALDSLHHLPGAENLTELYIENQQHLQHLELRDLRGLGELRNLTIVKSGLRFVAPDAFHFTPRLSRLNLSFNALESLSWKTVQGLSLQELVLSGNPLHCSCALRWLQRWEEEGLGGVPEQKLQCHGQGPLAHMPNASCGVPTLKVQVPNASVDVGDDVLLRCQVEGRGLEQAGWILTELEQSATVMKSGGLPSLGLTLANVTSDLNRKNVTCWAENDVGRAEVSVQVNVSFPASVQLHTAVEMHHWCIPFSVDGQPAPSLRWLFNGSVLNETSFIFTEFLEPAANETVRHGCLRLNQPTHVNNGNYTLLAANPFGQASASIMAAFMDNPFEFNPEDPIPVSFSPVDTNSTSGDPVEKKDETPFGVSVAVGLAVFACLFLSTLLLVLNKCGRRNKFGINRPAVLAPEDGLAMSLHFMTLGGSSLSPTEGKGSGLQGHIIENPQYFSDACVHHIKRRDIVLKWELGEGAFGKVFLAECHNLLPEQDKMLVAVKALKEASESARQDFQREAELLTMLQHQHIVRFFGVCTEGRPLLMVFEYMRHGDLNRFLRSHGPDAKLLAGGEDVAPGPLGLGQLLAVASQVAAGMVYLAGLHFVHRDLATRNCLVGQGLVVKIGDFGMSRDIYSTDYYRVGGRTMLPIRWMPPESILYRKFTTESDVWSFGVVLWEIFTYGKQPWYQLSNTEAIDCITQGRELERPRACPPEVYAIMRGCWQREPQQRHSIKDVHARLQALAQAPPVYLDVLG

[9] = biological target: High affinity nerve growth factor receptor (Homo sapiens) (UniProt P04629); conditions: at 10 µM
[10] = biological target: BDNF/NT-3 growth factors receptor (Homo sapiens) (UniProt Q16620); conditions: at 1 µM
[11] = biological target: BDNF/NT-3 growth factors receptor (Homo sapiens) (UniProt Q16620); conditions: at 10 µM
[12] = biological target: T4, Tyrosine-protein kinase TXK (Homo sapiens) (UniProt P42681); conditions: at 1 µM
T4 sequence (whole entry): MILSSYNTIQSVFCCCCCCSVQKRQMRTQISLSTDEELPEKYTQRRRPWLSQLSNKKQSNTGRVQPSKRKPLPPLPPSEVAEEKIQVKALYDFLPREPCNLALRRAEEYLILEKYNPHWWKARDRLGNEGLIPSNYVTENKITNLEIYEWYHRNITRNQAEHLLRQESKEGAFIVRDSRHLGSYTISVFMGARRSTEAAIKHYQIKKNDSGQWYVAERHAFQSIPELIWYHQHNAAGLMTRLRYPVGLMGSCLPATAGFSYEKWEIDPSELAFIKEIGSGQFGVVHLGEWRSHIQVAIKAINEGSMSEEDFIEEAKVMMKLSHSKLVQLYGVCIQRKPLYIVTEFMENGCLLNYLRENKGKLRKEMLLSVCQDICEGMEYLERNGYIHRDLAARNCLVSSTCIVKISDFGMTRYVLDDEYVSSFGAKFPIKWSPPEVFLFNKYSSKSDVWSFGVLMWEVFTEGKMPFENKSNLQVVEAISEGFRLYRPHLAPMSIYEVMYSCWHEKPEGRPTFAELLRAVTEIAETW

[13] = biological target: T4, Tyrosine-protein kinase TXK (Homo sapiens); conditions: at 10 µM
[14] = biological target: T5, Serine/threonine-protein kinase ULK2 (Homo sapiens) (UniProt Q8IYT8); conditions: at 1 µM
T5 sequence (whole entry): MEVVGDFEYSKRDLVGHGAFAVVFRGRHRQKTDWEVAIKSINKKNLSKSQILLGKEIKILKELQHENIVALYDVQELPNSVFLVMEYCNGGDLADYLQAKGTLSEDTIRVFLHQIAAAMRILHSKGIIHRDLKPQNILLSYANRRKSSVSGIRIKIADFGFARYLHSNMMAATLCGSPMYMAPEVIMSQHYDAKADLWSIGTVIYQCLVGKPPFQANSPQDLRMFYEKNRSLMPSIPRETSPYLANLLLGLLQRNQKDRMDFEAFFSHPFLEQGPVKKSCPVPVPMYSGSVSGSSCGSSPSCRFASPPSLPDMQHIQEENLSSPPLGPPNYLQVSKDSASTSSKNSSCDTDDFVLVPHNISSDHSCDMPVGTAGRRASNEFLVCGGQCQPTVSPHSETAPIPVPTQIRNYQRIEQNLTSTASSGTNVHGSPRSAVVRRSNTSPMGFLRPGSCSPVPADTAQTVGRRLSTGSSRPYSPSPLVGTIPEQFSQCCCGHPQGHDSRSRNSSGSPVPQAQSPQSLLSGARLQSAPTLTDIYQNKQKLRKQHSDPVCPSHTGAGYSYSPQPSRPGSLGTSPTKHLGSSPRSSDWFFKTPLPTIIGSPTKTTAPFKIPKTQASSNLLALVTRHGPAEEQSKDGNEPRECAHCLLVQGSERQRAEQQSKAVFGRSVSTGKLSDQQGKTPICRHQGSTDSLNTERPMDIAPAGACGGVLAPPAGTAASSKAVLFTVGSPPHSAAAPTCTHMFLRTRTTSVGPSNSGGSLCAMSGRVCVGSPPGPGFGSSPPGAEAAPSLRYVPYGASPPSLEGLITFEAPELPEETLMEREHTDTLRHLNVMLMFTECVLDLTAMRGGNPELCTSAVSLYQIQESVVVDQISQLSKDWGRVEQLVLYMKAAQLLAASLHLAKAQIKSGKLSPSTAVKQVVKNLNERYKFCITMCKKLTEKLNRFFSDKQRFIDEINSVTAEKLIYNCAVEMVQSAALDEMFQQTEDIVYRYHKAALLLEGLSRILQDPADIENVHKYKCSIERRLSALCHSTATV

[15] = biological target: T5, Serine/threonine-protein kinase ULK2 (Homo sapiens); conditions: at 10 µM
[16] = biological target: T6, Serine/threonine-protein kinase ULK3 (Homo sapiens) (UniProt Q6PHR2); conditions: at 1 µM
T6 sequence (whole entry): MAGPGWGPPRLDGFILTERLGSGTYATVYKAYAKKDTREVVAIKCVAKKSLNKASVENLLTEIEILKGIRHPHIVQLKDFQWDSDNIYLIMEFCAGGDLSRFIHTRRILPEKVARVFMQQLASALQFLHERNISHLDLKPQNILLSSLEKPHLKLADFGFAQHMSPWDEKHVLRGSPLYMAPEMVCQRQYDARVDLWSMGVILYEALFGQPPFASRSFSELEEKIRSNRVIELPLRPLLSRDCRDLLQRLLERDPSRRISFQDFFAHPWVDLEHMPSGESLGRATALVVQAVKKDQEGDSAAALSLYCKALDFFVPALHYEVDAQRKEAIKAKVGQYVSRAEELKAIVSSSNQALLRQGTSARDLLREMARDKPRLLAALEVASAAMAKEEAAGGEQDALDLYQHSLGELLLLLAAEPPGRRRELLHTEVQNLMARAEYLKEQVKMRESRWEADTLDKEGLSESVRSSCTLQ

[17] = biological target: T6, Serine/threonine-protein kinase ULK3 (Homo sapiens); conditions: at 10 µM
[18] = biological target: Serine/threonine-protein kinase VRK2 (Homo sapiens) (UniProt Q86Y07); conditions: at 1 µM
Chain of Serine/threonine-protein kinase VRK2 (Homo sapiens) (Q86Y07 whole entry): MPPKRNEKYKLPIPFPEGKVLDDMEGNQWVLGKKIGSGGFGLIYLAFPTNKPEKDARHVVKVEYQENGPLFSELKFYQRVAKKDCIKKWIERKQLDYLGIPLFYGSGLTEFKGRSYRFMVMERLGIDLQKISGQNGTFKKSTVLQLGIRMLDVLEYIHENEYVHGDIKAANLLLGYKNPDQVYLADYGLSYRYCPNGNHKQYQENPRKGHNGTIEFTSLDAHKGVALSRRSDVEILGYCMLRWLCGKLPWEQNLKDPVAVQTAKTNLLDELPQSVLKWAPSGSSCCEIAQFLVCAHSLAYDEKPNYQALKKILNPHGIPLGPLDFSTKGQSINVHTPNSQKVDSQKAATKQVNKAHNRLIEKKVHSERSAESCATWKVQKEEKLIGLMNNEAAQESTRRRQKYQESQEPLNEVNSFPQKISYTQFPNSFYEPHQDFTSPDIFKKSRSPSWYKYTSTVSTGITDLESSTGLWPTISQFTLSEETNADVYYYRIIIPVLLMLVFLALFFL

[19] = biological target: Serine/threonine-protein kinase VRK2 (Homo sapiens) (UniProt Q86Y07); conditions: at 10 µM
[20] = biological target: Serine/threonine-protein kinase WNK2 (Homo sapiens) (UniProt Q9Y3S1); conditions: at 1 µM;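 also: residual WNK2 kinase activity expressed as percent of uninhibited control, assayed in MOPS buffer at pH 7.0 containing EDTA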
Chain of Serine/threonine-protein kinase WNK2 (Homo sapiens) (Q9Y3S1 whole entry): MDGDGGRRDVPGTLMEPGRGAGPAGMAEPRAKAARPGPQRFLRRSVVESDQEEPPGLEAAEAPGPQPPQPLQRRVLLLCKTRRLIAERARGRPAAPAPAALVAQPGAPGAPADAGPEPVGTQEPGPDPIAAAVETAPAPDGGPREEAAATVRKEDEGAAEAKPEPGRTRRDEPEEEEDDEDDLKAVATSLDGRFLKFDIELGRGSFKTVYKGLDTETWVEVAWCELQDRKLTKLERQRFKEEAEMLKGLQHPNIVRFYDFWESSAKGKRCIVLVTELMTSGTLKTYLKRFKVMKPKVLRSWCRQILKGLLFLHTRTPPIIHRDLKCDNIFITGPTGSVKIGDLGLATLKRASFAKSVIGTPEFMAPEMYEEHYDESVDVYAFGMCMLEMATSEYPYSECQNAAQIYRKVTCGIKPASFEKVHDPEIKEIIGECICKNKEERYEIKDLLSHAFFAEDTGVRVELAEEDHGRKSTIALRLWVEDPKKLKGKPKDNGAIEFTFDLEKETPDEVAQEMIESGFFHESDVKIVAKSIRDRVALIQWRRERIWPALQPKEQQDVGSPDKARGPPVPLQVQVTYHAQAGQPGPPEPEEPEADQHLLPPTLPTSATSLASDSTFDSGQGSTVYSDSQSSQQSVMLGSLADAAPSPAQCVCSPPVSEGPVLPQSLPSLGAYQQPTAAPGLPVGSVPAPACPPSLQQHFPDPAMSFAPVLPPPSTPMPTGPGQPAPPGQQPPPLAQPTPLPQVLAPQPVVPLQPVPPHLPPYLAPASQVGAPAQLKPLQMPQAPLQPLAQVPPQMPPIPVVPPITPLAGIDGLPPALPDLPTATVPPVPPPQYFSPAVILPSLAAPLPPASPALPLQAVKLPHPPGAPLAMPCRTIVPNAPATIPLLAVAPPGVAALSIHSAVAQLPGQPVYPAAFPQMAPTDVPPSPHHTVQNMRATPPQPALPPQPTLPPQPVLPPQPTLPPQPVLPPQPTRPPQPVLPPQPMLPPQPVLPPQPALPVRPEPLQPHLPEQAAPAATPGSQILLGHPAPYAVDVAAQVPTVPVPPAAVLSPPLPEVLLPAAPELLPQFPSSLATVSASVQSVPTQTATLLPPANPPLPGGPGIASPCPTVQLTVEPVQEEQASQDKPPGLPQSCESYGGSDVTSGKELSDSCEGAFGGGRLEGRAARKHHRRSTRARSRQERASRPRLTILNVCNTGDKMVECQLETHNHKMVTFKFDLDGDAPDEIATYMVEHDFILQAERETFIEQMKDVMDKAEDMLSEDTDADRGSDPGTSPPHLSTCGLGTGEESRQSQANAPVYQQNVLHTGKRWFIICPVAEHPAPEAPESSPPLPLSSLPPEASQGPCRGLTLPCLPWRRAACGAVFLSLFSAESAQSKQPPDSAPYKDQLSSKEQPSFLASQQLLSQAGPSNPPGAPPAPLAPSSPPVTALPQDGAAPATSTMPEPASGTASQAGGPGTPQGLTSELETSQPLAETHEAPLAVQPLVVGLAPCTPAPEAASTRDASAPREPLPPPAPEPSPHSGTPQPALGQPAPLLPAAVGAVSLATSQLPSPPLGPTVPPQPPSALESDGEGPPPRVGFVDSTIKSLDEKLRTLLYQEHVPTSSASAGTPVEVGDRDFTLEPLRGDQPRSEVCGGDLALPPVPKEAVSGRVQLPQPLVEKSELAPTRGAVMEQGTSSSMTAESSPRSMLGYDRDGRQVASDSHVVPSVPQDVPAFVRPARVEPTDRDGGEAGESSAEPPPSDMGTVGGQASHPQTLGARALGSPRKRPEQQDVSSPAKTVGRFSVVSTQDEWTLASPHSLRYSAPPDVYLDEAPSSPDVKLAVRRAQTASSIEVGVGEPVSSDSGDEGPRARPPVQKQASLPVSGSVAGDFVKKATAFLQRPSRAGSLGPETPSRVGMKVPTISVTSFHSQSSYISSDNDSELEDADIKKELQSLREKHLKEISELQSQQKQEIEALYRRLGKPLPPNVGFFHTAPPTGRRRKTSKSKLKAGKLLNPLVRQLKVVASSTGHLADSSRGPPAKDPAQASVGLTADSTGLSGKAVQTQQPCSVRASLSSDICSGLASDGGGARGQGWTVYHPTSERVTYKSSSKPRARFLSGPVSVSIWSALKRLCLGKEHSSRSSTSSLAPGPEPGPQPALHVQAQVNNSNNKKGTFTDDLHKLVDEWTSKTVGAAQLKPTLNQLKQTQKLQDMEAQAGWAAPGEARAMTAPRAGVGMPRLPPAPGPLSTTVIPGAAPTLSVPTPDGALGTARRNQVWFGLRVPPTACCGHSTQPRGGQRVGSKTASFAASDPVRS

SMILES | residual activity [1] [%] | residual activity [2] [%] | residual activity [3] [%] | residual activity [4] [%] | residual activity [5] [%] | residual activity [6] [%] | residual activity [7] [%] | residual activity [8] [%] | residual activity [9] [%] | residual activity [10] [%] | residual activity [11] [%] | residual activity [12] [%] | residual activity [13] [%] | residual activity [14] [%] | residual activity [15] [%] | residual activity [16] [%] | residual activity [17] [%] | residual activity [18] | residual activity [19] [%] | residual activity [20]
O=C1NC(=O)c2c1c1c3ccccc3[nH]c1c1[nH]c3cc(Br)ccc3c21 | 110 | 91 | 86 | 98 | 82 | 94 | 81 | 37 | 27 | 74 | 42 | 89 | 72 | 108 | 95 | 88 | 86 | 95% (inactive) | 90 | 96% (inactive)
COc1ccc(OC)c2c(=S)c3ccccc3[nH]c12 | 90 | 94 | 90 | 92 | 84 | 94 | 94 | 78 | 57 | 88 | 92 | 84 | 86 | 100 | 102 | 86 | 101 | 91% (inactive) | 86 | 86% (inactive)
Nc1n[nH]c2nnc(-c3c(-c4ccccc4)nn4ccccc34)cc12 | 87 | 90 | 86 | 82 | 50 | 94 | 72 | 68 | 24 | 94 | 52 | 77 | 60 | 95 | 96 | 92 | 87 | 89% (inactive) | 68 | 88% (inactive)
O=C(O)c1ccc2c3c1cccc3c(=O)n1c3ccccc3nc21 | 106 | 79 | 108 | 99 | 82 | 106 | 99 | 78 | 19 | 86 | 59 | 77 | 60 | 90 | 48 | 91 | 70 | 105% (inactive) | 89 | 113% (inactive)
O=C1Nc2cc(Br)ccc2/C1=C1/Nc2ccccc2/C1=N\O | 86 | 90 | 62 | 15 | 13 | 67 | 79 | 0 | 0 | -1 | -1 | 13 | 23 | 102 | 98 | 55 | 16 | 94% (inactive) | 90 | 89% (inactive)
O=C1NC(=O)c2cc(Nc3ccc(F)cc3)c(Nc3ccc(F)cc3)cc21 | 94 | 81 | 61 | 87 | 60 | 70 | 44 | 84 | 56 | 100 | 88 | 79 | 27 | 107 | 89 | 107 | 81 | 99% (inactive) | 86 | 82% (inactive)
